NTMT1 inhibitor – Primary qHTS for Inhibitors of N-terminal methyltransferase 1 (NTMT1): MTaseGlo Assay. Potency, µM (doses to about 114 µM), inactives show top-dose activity change, negative = inhibition, most hits filed as inhibitors. NTMT1 MTase-Glo SAH luminescence, purified enzyme. hit rate 2.5% among 59,000. N-terminal Xaa-Pro-Lys N-methyltransferase 1 (Homo sapiens), Q9BV86;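 also: potency is read from the fitted curve at half-maximal effect; plate controls were DMSO vehicle for no effect and no enzyme for full effect; nearly all actives have a fitted effect of over 65% in size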
Target sequence (Q9BV86 whole entry, looked up): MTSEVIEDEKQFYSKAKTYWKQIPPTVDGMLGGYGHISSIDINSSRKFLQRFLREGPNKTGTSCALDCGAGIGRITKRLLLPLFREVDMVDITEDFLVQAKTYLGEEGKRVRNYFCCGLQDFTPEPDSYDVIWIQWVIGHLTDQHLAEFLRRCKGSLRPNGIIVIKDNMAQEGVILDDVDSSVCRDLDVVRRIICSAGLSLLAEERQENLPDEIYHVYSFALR
GALK inhibitor – qHTS Assay for Inhibitors of Human Galactokinase (GALK): NCGC Sytravon Library Screen; recombinant GALK, Kinase-Glo ATP luminescence, 1 h; P51570; Potency, µM (highest dose often 57.5 µM), inactives show top-dose activity, negative = inhibition, most hits filed as inhibitors; 44,000 tested, under 10 active;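 also: plate controls were full GALK reaction for no effect and reaction lacking GALK for full effect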
Target sequence (P51570 whole entry, looked up): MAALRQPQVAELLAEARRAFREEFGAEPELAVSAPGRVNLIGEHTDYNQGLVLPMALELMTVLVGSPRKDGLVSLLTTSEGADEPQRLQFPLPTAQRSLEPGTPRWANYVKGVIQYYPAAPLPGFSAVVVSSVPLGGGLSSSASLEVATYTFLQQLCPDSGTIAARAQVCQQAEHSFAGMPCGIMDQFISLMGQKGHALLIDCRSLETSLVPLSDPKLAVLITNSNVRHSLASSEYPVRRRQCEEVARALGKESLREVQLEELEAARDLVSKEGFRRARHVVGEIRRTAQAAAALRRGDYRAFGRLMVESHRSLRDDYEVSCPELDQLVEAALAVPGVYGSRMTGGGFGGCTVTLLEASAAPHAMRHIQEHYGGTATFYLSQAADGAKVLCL
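5 nM GALK; 35 uM ATP; 100 uM D-galactose; 20 mM HEPES pH 8.0, 5 mM MgCl2, 60 mM NaCl, 1 mM DTT, 0.01% BSA; 1 h RT; Kinase-Glo Plus luminescence.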
GALC G270D act – A Novel Cell-Based Assay to Identify Small Molecules for B -Galactocerebrosidase | P54803 | 145M-Twi-hGALC-G270D cells (Twitcher mouse brain line with human GALC G270D), HMU-beta-Gal fluorescence, 48 h | Potency, µM (series often up to 57.5 µM), actives largely listed as activators | hit rate 0.1% among 45,000 | AID 1159614, 2016; also: potency is read from the fitted curve at half-maximal effect; 0% is about no effect; nearly all actives have a fitted effect of over 65% in size
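Brain-derived Twitcher mouse 145M-Twi cells stably expressing human GALC-G270D or wild-type GALC, treated live, then residual GALC activity read by fluorescence of HMU-b-Gal substrate (0.1 mM final) in citrate-phosphate buffer pH 5.2 with sodium taurocholate. Signal increase indicates enhancement.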
B2AR arrestin ag – qHTS assay of beta-arrestin-biased ligands of beta2-adrenergic receptor: NCGC Sytravon Library Screen | Beta-2 adrenergic receptor (Homo sapiens), P07550 | HTLA Tango cells, beta-arrestin recruitment, luciferase luminescence, 18 h | Potency, µM (series often up to 46.1 µM), usual class: activators | 44,000 tested, under 10 active;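 also: potency is read from the fitted curve at half-maximal effect; 0% = DMSO and full agonism = EC100 isoproterenol or metaproterenol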
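Ligand-induced beta-arrestin recruitment to recombinant beta2-AR is measured via a tTA-driven luciferase reporter in Tango cells after 18 hr compound exposure at 37 degrees C. Concentrations span up to 46 microM.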
DRV1 agonist – qHTS for Agonists of Human Resolvin D1 Receptor DRV1. Probable G-protein coupled receptor 32 (Homo sapiens), O75388. CHO-K1 GPR32 beta-arrestin PathHunter luminescence, 90 min; zero percent set by DMSO-only wells. activation, % at 76.9 µM. hit rate 2.5% among 48,000. AID 1346428, 2018;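 active = activation of at least 60% and not above a set upper limit, about 1 call in 100 departs from these limits; inconclusive = activation of 40% to 60%, or above that upper limit; inactive = activation under 40%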; also: 0% is about no effect
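CHO-K1 cells stably expressing ProLink-tagged GPR32 and Enzyme Activator-tagged beta-arrestin were seeded at 2,500 cells/well overnight, exposed to compounds for 90 min at 37 °C, then read by beta-Gal complementation chemiluminescence after 1 h detection reagent.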
Numbers without * were called inactive; ! = not active in a repeat; [ ] = dose if it differs, or a comment. Sampled rows, rich in hits. Any-hit rate of the full collection: about 3.6%. Unless noted, calls follow the shape of the dose curve; as a rule, active = well fitted curve in the direction sought with a large enough effect; inconclusive = small, poorly fitted or top-dose-only effect, or another doubt; inactive = no such curve, though single readings can be large; an effect the other way counts as inactive or inconclusive.

`C[C@@H](Nc1cc(F)cc(F)c1)c1cc(C(=O)N(C)C)cc2c(=O)cc(N3CCOCC3)oc12` gave NTMT1 inhibitor 18%.
CC(=O)c1cccc(NS(=O)(=O)c2cccc(S(=O)(=O)c3ccc(Br)cc3)c2)c1 was read as NTMT1 inhibitor -7%, GALK inhibitor -19%, GALC G270D act inactive, B2AR arrestin ag inactive and DRV1 agonist 63*.
`COc1cc(O)c2c(c1)C1OC1C[C@H](O)[C@H](O)C(=O)/C=C\C[C@H](C)OC2=O` (stereo not given in full) gave NTMT1 inhibitor -12%[57.5 µM].
N#C/C(=C\c1ccc(O)c(O)c1)C(=O)NCCCNC(=O)/C(C#N)=C/c1ccc(O)c(O)c1 was read as NTMT1 inhibitor 1.3µM* and DRV1 agonist -32.
For FC(F)(F)c1ccccc1-c1nc(NCc2ccc(-c3ccc4c(c3)OCCO4)cc2)c2ccccc2n1 the results were NTMT1 inhibitor 12%.
`O=c1c2ccccc2nc2sc(NS(=O)(=O)c3ccc4c(c3)CCC4)nn12` gave NTMT1 inhibitor -21%.
Screening CC(=O)Nc1sc2c(c1-c1cnn(C(C)=O)c1)CCNC2 returned NTMT1 inhibitor -10%.
Cc1coc2cc3oc(=O)c(CCC(=O)N4CCCCC4)c(C)c3cc12 was read as GALK inhibitor -1%, B2AR arrestin ag inactive and DRV1 agonist 107*.
`OC1COC(OCC2OC(OCCc3ccccc3)C(O)C(O)C2O)C(O)C1O` (stereo not given) gave NTMT1 inhibitor -20%[29.8 µM].
For O=C(CCCCn1c(=O)[nH]c2ccsc2c1=O)N1CCN(c2cccc(Cl)c2)CC1 the results were NTMT1 inhibitor 0%, GALK inhibitor 6%, GALC G270D act inactive, B2AR arrestin ag inactive and DRV1 agonist 72*.
For COc1cc(NC(=O)c2c(C)nn(-c3ccc(F)cc3)c2-n2cccc2)cc(OC)c1 the results were NTMT1 inhibitor inconclusive, GALK inhibitor 4%, GALC G270D act inactive, B2AR arrestin ag inactive and DRV1 agonist 103*.
Screening O=C(O)c1cccnc1Nc1cccc(C(F)(F)F)c1 returned NTMT1 inhibitor inconclusive, GALC G270D act inactive and DRV1 agonist 100*!.
Screening Cc1cccc(C)c1NC(=O)CN(C)S(=O)(=O)c1ccc2[nH]c3c(c2c1)CCCC3 returned NTMT1 inhibitor inconclusive, GALK inhibitor 1%, GALC G270D act inactive, B2AR arrestin ag inactive and DRV1 agonist 62*.
Screening CC(=O)Nc1sc2c(c1-c1ccc(C(N)=O)cc1)CCNC2 returned NTMT1 inhibitor -11%.
Screening COc1ccc(Nc2ncnc3sc4c(c23)CCCC4)cc1 returned NTMT1 inhibitor 22µM*, GALK inhibitor 1%, GALC G270D act inactive, B2AR arrestin ag inactive and DRV1 agonist 94*.
`O=C(Cn1c(=O)oc2cc(S(=O)(=O)NCc3ccccc3)ccc21)Nc1ccc(F)c(Cl)c1` gave NTMT1 inhibitor 11%, GALK inhibitor 4%, GALC G270D act inactive, B2AR arrestin ag inactive and DRV1 agonist 21.
For Cc1nnc(Nc2sc3c(c2-c2nc4ccccc4s2)CCNC3)o1 the results were NTMT1 inhibitor -15%.
`CCOc1ccc(NC(=O)Nc2cc3c(cc2N2CCCCC2)n(C)c(=O)n3C)cc1` gave NTMT1 inhibitor inconclusive, GALK inhibitor 2%, GALC G270D act inactive, B2AR arrestin ag inactive and DRV1 agonist 107*.
For CCOc1ccc(C(=O)Oc2ccc(-c3nc4ccccc4[nH]3)cc2)cc1[N+](=O)[O-] the results were NTMT1 inhibitor 2%.
CCC(=O)Nc1ccc2nc(SCCOc3cccc(C)c3)sc2c1 was read as NTMT1 inhibitor -2%, GALK inhibitor -1%, GALC G270D act inactive, B2AR arrestin ag inactive and DRV1 agonist 86*.
Screening CCOc1ccc(CCNC(=O)c2cc3sccc3n2CCN(C)C)cc1OCC returned NTMT1 inhibitor -23%.
CCc1ccc(CNC(=O)c2ccc(-c3nc(CS(=O)(=O)c4ccccc4)c(C)o3)cc2)cc1 was read as GALK inhibitor -3%, B2AR arrestin ag inactive and DRV1 agonist 84*.
Screening CC(C)c1ccccc1-c1ncc(F)c(NCc2ccc(-c3ccn[nH]3)cc2)n1 returned NTMT1 inhibitor 8%.
`CC(=O)c1ccc(N2CCN(S(=O)(=O)c3ccc(-c4coc(C)n4)cc3)CC2)cc1` gave NTMT1 inhibitor -21%, GALK inhibitor -7%, GALC G270D act inactive, B2AR arrestin ag inactive and DRV1 agonist 63*.
COc1ccc2cc3cc(C(=O)Nc4ccccc4C)oc3nc2c1 was read as NTMT1 inhibitor 0%, GALK inhibitor 1%, GALC G270D act inactive, B2AR arrestin ag inactive and DRV1 agonist 98*.
Screening Cc1cccc(N2CCN(C(=O)C3CCN(S(=O)(=O)c4c(C)noc4C)CC3)CC2C)c1 (stereo not given) returned NTMT1 inhibitor 11%, GALK inhibitor 3%, GALC G270D act inactive, B2AR arrestin ag inactive and DRV1 agonist 108*.
For CNCc1ccccc1 the results were NTMT1 inhibitor 56µM*, GALC G270D act inactive and DRV1 agonist -2.
For Fc1ccc(-c2noc3ncnc(NCC4CCN(Cc5ccc(Cl)cc5)CC4)c23)cc1 the results were NTMT1 inhibitor -21%, GALK inhibitor 2%, GALC G270D act inactive, B2AR arrestin ag inactive and DRV1 agonist inconclusive.
CCn1c(=O)cc(SCC(=O)NCCc2cccc(C)c2)c2ccccc21 was read as NTMT1 inhibitor -7%, GALK inhibitor -2%, GALC G270D act inactive, B2AR arrestin ag inactive and DRV1 agonist 97*.
`Cc1cc(-c2nnc3n2CCCCCC3)c(C)n1-c1ccccc1` gave NTMT1 inhibitor 12%.
For COc1ccc(N2CCN(C(=O)Nc3ccc(Cl)cc3)CC2)cc1 the results were NTMT1 inhibitor -18%, GALK inhibitor 0%, GALC G270D act inactive, B2AR arrestin ag inactive and DRV1 agonist 20.
CCN(CC)CCOc1ccc(/C(=C(\Cl)c2ccccc2)c2ccccc2)cc1 was read as NTMT1 inhibitor inconclusive, GALC G270D act inactive and DRV1 agonist 91*.
`CC(C)c1ccccc1-c1nc(NCc2ccc(-c3cccnc3)cc2)c2sccc2n1` gave NTMT1 inhibitor 9%.
